Source: PubChem (several laboratories)
Mtb FBA inh = Mtb fructose-bisphosphate aldolase inhibition; purified M. tuberculosis FBA, fluorescence read-out; inhibition, % at 1 µM; AID 588726; actives 2.3% (n = 360,000);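 also: 0% = vehicle and 100% = reference inhibitor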
Target sequence (P9WQA3 whole entry, looked up): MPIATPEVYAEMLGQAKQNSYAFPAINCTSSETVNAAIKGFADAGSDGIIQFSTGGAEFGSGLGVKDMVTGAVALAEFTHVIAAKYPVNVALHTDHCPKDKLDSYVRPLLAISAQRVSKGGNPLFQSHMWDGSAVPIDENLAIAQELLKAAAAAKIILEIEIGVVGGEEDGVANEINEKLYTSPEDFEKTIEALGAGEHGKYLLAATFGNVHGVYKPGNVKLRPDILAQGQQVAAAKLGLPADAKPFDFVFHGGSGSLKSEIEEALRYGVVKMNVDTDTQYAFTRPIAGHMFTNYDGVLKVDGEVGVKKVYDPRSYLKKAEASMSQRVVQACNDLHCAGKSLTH
Yp Topo-I inh = Y. pestis Topo-I inhibition via cleavage products; Y. pestis Topo-I cleavage product accumulation, plate reader; activity, % at 10 µM; actives 0.064% (n = 360,000); in the data active = activity above about 50%, passing the limit was not always enough
Mtb hypoxia inh = reduces hypoxia-regulated biosensor signal in M. tuberculosis; M. tuberculosis hypoxia-regulated fluorescent reporter, fluorescence; fluorescence inhibition, % (concentration not given with the values); actives 0.1% (n = 300,000); AID 1159583; in the data active = fluorescence inhibition mostly above about 23%, no sharp cut-off; inactive = mostly below about 17%
GDH-TPI counter-1 = inhibits GDH-TPI coupling enzymes, artifact for Mtb FBA screen; GDH-TPI coupled enzyme counterscreen, NADH absorbance; inhibition, % at 4.8 µM; AID 588335; actives 1.2% (n = 360,000); in the data active = inhibition above about 30%;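 also: 0% = DMSO wells and 100% = wells lacking the enzyme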
PrPC surface inh = inhibitors of human cell surface prion protein PrPC; P04156; TR-FRET read-out; inhibition, % at 13.8 µM; actives 0.43% (n = 370,000); in the data active = inhibition above about 24%; also: 0% = median of the test wells and 100% = reference compound wells
PrP 5UTR inh = suppresses PrP 5' UTR mRNA reporter expression | cell-based PrP 5' UTR mRNA reporter, plate reader | inhibition, % (no concentration beside the values) | actives 0.35% (n = 340,000); in the data active = inhibition above about 52%; also: 0 = median of the neutral control wells
Mtb FBA confirm = confirmation of M. tuberculosis fructose-bisphosphate aldolase inhibitors | shares compounds with Mtb FBA inh | purified M. tuberculosis FBA, fluorescence read-out | actives 78% (n = 5,600) | AID 651616 | inhibition, % at 1 µM;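 also: 0% = vehicle wells and 100% = reference inhibitor wells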
GDH-TPI counter-2 = inhibits GDH-TPI coupling enzymes, flagging Mtb FBA hits; shares compounds with Mtb FBA inh; GDH-TPI coupled enzyme counterscreen, fluorescence; inhibition, % at 1 µM; actives 81% (n = 5,600); AID 652141; in the data active = inhibition above about 10%
Starred values were filed as active, the others as inactive; . = no result given; + = active, no number. A selection: hits, their analogues and other compounds. The true share with any hit is near 3.8%. Rule as the data show it, unless noted: active = inhibition above about 27%; inactive = the rest.

SMILES	Mtb FBA inh	Yp Topo-I inh	Mtb hypoxia inh	GDH-TPI counter-1	PrPC surface inh	PrP 5UTR inh	Mtb FBA confirm	GDH-TPI counter-2
Cc1cc(/C=N/NC(=O)Cn2c3ccccc3c(=O)c3ccccc32)c(C)n1-c1ccccc1	66.1*	32.1	.	8.6	0.2	-17.9	+	+
COc1cccc(OCc2cc(C3Nc4ccccc4C(=O)N3Cc3ccco3)ccc2OC)c1 (stereo unspecified)	13.0	14.2	-3.6	3.5	-0.1	-7.6	.	.
CCCc1cc(=O)n2[nH]c(-c3ccco3)nc2n1	12.2	-7.2	-10.2	2.5	-6.9	2.6	.	.
CCc1nnc(NS(=O)(=O)c2ccc(NS(=O)(=O)c3ccccc3[N+](=O)[O-])cc2)s1	-1.5	3.3	0.9	9.0	4.4	-23.2	.	.
COc1cccc(C2Nc3ccccc3C(=O)N2Cc2ccccc2)c1 (stereo unspecified)	60.8*	5.6	5.1	-0.8	-5.9	-18.1	23.9	18.0*
CCN(CC)CCNc1nc(SC)nc2sc3c(c12)CCN(C)C3	41.0*	0.1	.	1.3	-1.9	-14.8	96.5*	75.1*
CC1CCCCN1Cc1c(O)ccc2c(=O)c(-c3ccccc3)coc12 (stereo unspecified)	65.8*	0.5	10.8	15.2	0.4	-12.7	77.0*	56.9*
CCOC(=O)C1CCN(C(=O)c2cn(CCOC)c(=O)c3c2c2ccccc2n3C)CC1	46.5*	8.6	1.6	11.2	6.6	-23.9	83.8*	67.5*
CC(=O)Nc1ccc(C2Nc3ccccc3C(=O)N2C2CCCCC2)cc1 (stereo unspecified)	61.5*	-1.5	17.7	4.2	-2.0	-34.2	2.5	2.0
COC(=O)C1C(=O)CC(C)(O)C(C(=O)OC)C1C=Cc1ccccc1 (stereo unspecified)	.	.	7.4	.	.	.	.	.
COc1cccc(C=NNC(=O)Cn2ccnc2C)c1	.	.	5.6	.	.	.	.	.
CCOC(=O)C1CCCN(C(=O)c2ccc3nc(-c4ccccc4)c(-c4ccccc4)nc3c2)C1 (stereo unspecified)	36.2*	18.4	-5.1	29.3	-9.8	9.3	4.3	5.6
Cc1cc(C(=O)NN=C2CC(=O)c3ccccc32)c(C)n1-c1ccc(F)cc1	.	.	4.1	.	.	.	.	.
C[C@]12c3[nH]c4cc(-c5ccco5)ccc4c3CCN1C(=O)[C@@H](CC(=O)NCCCn1ccnc1)C[C@@H]2C(=O)N1CCCCC1	25.7	19.4	-9.4	10.4	-8.3	-26.6	.	.
CN(CC(CC1CCCCC1)N(CC(Cc1ccccc1)N(CCc1ccccc1)N=O)N=O)N=O (stereo unspecified)	.	.	2.1	.	.	.	.	.
CCCCCCCCCCCC(=O)c1c(O)cccc1O	4.2	-5.2	.	14.7	6.8	-2.0	.	.
CCNC(=S)N(CCCN(CC)CC)Cc1cc2cc3c(cc2[nH]c1=O)OCO3	24.3	6.1	2.0	21.5	-2.6	-12.7	.	.
COCCOCCn1c(/C=C/c2ccccc2)nc2ccccc21	28.1*	8.6	-2.6	15.1	-2.2	-49.8	-3.9	-4.2
CCN1CCN(C(=O)c2cn(CCOC)c(=O)c3c2c2ccccc2n3C)CC1	47.9*	-0.3	9.0	19.9	7.3	-10.6	171.5*	129.4*
Cn1cc(C(=O)N2CCN(C(=O)c3ccco3)CC2)c2c3ccccc3n(C)c2c1=O	37.0*	4.4	8.1	14.7	-8.2	1.2	-2.3	-2.8
O=C(NN=C/C=C/c1ccco1)c1cnccn1	.	.	12.5	.	.	.	.	.
O=C(NN=Cc1ccc(O)cc1O)NC12CC3CC(CC(C3)C1)C2	.	.	-7.8	.	.	.	.	.
O=C1C=C(c2ccc(O)cc2)CC(c2ccc(Cl)cc2)C1 (stereo unspecified)	.	.	-1.6	.	.	.	.	.
COc1ccc(-c2nc3nc(N)nn3cc2C)cc1F	27.8*	3.3	9.0	0.0	0.1	-17.3	82.0*	70.1*
Cn1nc(-c2ccc(Cl)cc2)c2cc(C(=O)NCCCN3CCCC3)sc21	35.2*	-8.7	.	13.0	2.2	3.8	80.8*	70.7*
SMILES	Mtb FBA inh	Yp Topo-I inh	Mtb hypoxia inh	GDH-TPI counter-1	PrPC surface inh	PrP 5UTR inh	Mtb FBA confirm	GDH-TPI counter-2
NC(=O)C1CCN(c2oc(-c3ccc(F)cc3)nc2S(=O)(=O)c2ccccc2)CC1	-1.3	17.8	10.3	10.5	-6.9	-9.7	.	.
Cc1cc(N2CCN(c3ccccc3)CC2)nc2ccccc12	-0.1	11.4	10.4	-1.7	4.3	-21.4	.	.
CCC1CCCCN1Cc1c(O)ccc2c(=O)c(-c3ccccc3)coc12 (stereo unspecified)	54.5*	-1.3	13.1	21.4	-8.0	-18.5	41.4*	32.5*
Cn1c(=O)c2c(nc(NN=Cc3cccs3)n2Cc2ccc(Br)cc2)n(C)c1=O	.	.	-10.8	.	.	.	.	.
Cc1ccccc1CNC(=O)c1ccccc1N	78.0*	-1.4	7.0	5.4	0.6	-0.3	+	191.2*
CCc1ccc(C=NNC(=O)Cc2cccn2C)cc1	.	.	13.2	.	.	.	.	.
Cc1csc2nc3ccccc3c(=O)n12	39.4*	6.1	.	13.0	-3.0	-19.2	66.7*	37.9*
C/C=C(/C)C(=O)O[C@@H]([C@H](O)c1cc2ccc(=O)oc2cc1OC)C(C)(C)O[C@@H]1O[C@H](CO)[C@@H](O)[C@H](O)[C@H]1O	58.8*	3.0	.	12.1	2.8	-13.0	161.1*	146.4*
CCCCCCCCCCCCN1C(CC(C)=O)c2cc(F)ccc2S1(=O)=O (stereo unspecified)	.	.	20.4	.	.	.	.	.
COc1c(C)cc(C(O)c2ncc(-c3cccc4ccccc34)[nH]2)cc1C (stereo unspecified)	35.2*	7.3	.	0.9	-0.1	.	+	+
O=C(Cc1cccs1)Nc1cccc(-c2nc3cc4ccccc4cc3[nH]2)c1	55.8*	-5.3	4.9	21.8	4.4	-126.8	-4.9	-4.2
CCCOc1ccc2c(CC)cc(=O)oc2c1C	34.6*	16.1	-1.2	18.4	-6.2	3.7	92.0*	79.9*
Cc1cc(N2CCC(N(C)C3CCCC3)CC2)nc2cc(O)ccc12	27.7*	5.2	11.8	14.7	-1.3	-6.9	91.5*	73.5*
O=C(NCc1ccccn1)c1ccc2c(c1)N(Cc1ccccc1)CCS2	93.6*	12.1	-14.3	7.2	3.5	-34.5	3.0	0.1
CC(=O)N1CCN(c2ccnc3cc(Cl)ccc23)CC1	0.9	-1.9	2.1	3.4	-4.7	-12.7	.	.
Cc1cc(NN=Cc2ccccc2F)nc(NCc2ccccc2)n1	.	.	-16.5	.	.	.	.	.
CN1CCSc2ccc(C(=O)NCc3ccccc3)cc21	95.8*	-2.1	9.8	17.9	11.0	-17.2	+	167.0*
O=C(CC1Sc2ccccc2NC1=O)OCc1cc(=O)oc2cc(O)ccc12 (stereo unspecified)	34.7*	-3.0	1.8	20.6	-1.8	-22.2	91.5*	80.2*
C=CCNC(=S)N/N=C/c1ccc(-c2ccc(OC)cc2)o1	29.3*	0.6	.	14.4	10.2	-25.3	-5.6	-5.5
